Structures can show the parent of a compound that is named as a salt.
What follows are molecules tested on Saccharomyces cerevisiae BY4741 SeMeCo community (assay: z-score of subpopulation abundance vs DMSO median, subpopulation auxotrophic for HU; higher = larger share of this subpopulation than in DMSO controls). Conditions: 10 µM; 24 h; SM minimal medium; subpopulation (auxotrophy): HU.
Procedure: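 Fluorescent four-plasmid SeMeCo (self-establishing metabolically cooperating S. cerevisiae BY4741 community; plasmids pH-mRuby2, pL-mWasabi, pU-eCFP, pM-TagRFP657) was grown 24 h in minimal SM medium with each Selleck FDA-approved drug at 10 µM in 384-well plates. Cells were fixed and imaged by high-content confocal microscopy. For each auxotrophic subpopulation (and the prototroph), a z-score gives the deviation from the DMSO vehicle-control population median.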

Structure (SMILES) | z-score of subpopulation abundance
COc1cccc2c1C(=O)c1c(O)c3c(c(O)c1C2=O)C[C@@](O)(C(=O)CO)C[C@@H]3O[C@H]1C[C@H](N)[C@H](O[C@@H]2CCCCO2)[C@H](C)O1 [Pirarubicin] | 4
O=C(C1CCCCC1)N1CC(=O)N2CCc3ccccc3C2C1 (stereo not given) [Praziquantel] | -0.36
COc1ccc2[nH]c([S+]([O-])Cc3ncc(C)c(OC)c3C)nc2c1 (stereo not given) [Omeprazole Sodium] | -0.78
O=C1c2c(O)ccc(O)c2C(=O)c2c(NCCNCCO)ccc(NCCNCCO)c21 [Mitoxantrone 2HCl] | 26.5
c1ccc(-c2ccc(C(c3ccccc3)n3ccnc3)cc2)cc1 (stereo not given) [Bifonazole] | 1.01
CN1CCN(CCCN2c3ccccc3Sc3ccc(Cl)cc32)CC1 [Prochlorperazine dimaleate salt] | 0.89
Nc1ccc(S(=O)(=O)Nc2ccccn2)cc1 [Sulfapyridine] | -0.55
CC1(C)S[C@@H]2[C@H](NC(=O)C(C(=O)O)c3ccccc3)C(=O)N2[C@H]1C(=O)O (stereo not given in full) [Carbenicillin disodium] | -0.53
NC[C@@H]1O[C@H](O[C@H]2[C@@H](O)[C@H](O[C@@H]3[C@@H](O)[C@H](N)C[C@H](N)[C@H]3O[C@H]3O[C@H](CN)[C@@H](O)[C@H](O)[C@H]3N)O[C@@H]2CO)[C@H](N)[C@@H](O)[C@@H]1O [Neomycin sulfate] | -0.31
CC1(C)S[C@@H]2[C@H](NC(=O)[C@H](C(=O)O)c3ccsc3)C(=O)N2[C@H]1C(=O)O [Ticarcillin sodium] | -0.4
O=C(c1ccc(F)cc1)C1CCN(CCn2c(=O)[nH]c3ccccc3c2=O)CC1 [Ketanserin] | -0.13
C[N+]1(C)CCC(OC(=O)C(O)(c2ccccc2)C2CCCC2)C1 (stereo not given) [Glycopyrrolate] | 0.57
CC(C)[C@H]1CC[C@H](C(=O)N[C@H](Cc2ccccc2)C(=O)O)CC1 [Nateglinide] | 0.06
CCCc1nc(C)c2c(=O)nc(-c3cc(S(=O)(=O)N4CCN(CC)CC4)ccc3OCC)[nH]n12 [Vardenafil HCl Trihydrate] | 1.92
CCN1CCN(C(=O)N[C@@H](C(=O)N[C@@H]2C(=O)N3C(C(=O)O)=C(CSc4nnnn4C)CS[C@H]23)c2ccc(O)cc2)C(=O)C1=O [Cefoperazone] | -0.48
CC[C@@H]([C@H](C)O)n1ncn(-c2ccc(N3CCN(c4ccc(OC[C@@H]5CO[C@@](Cn6cncn6)(c6ccc(F)cc6F)C5)cc4)CC3)cc2)c1=O [Posaconazole] | 16.4
C#C[C@]1(O)CC[C@H]2[C@@H]3CCc4cc(OC5CCCC5)ccc4[C@H]3CC[C@@]21C [Quinestrol] | 0.41
C#CCC(Cc1cnc2nc(N)nc(N)c2n1)c1ccc(C(=O)N[C@@H](CCC(=O)O)C(=O)O)cc1 (stereo not given in full) [Pralatrexate] | -3.79
O=C(O)c1ccccc1O [Salicylic acid] | -1
Cc1cc2c(s1)Nc1ccccc1N=C2N1CCN(C)CC1 [Olanzapine] | 0.19

Structure (SMILES) | z-score of subpopulation abundance
CCOc1cc(NC(C)=O)ccc1C(=O)OC [Ethopabate] | -0.22
COc1cc(NS(=O)(=O)c2ccc(N)cc2)ncn1 [Sulfamonomethoxine] | 0.5
CCCCC(F)(F)[C@@]1(O)CC[C@H]2[C@@H](CC(=O)[C@@H]2CCCCCCC(=O)O)O1 [Lubiprostone] | -0.05
Cc1cc(NS(=O)(=O)c2ccc(N)cc2)no1 [Sulfamethoxazole sodium] | 0.96
O=C(O)CCC(=O)c1ccc(-c2ccccc2)cc1 [Fenbufen] | 0.87
O=C1C(=O)c2ccccc2C(O)=C1C1CCC(c2ccc(Cl)cc2)CC1 (stereo not given) [Atovaquone] | 0.94
C[C@H](NCc1ccc(OCc2cccc(F)c2)cc1)C(N)=O [Safinamide Mesylate] | 0.27
COc1ccccc1OCC(O)CN1CCN(CC(=O)Nc2c(C)cccc2C)CC1 (stereo not given) [Ranolazine 2HCl] | -0.09
CC(=O)OCC1=C(C(=O)O)N2C(=O)[C@@H](NC(=O)CSc3ccncc3)[C@H]2SC1 [Cephapirin Benzathine] | 1.01
COCC(=O)Nc1cc(Sc2ccccc2)ccc1N=C(NC(=O)OC)NC(=O)OC [Febantel] | -0.73
COc1cc(C(C)=O)ccc1OCCCN1CCC(c2noc3cc(F)ccc23)CC1 [Iloperidone] | -0.38
NCC[C@H](O)C(=O)N[C@@H]1C[C@H](N)[C@@H](O[C@H]2O[C@H](CN)[C@@H](O)[C@H](O)[C@H]2O)[C@H](O)[C@H]1O[C@H]1O[C@H](CO)[C@@H](O)[C@H](N)[C@H]1O [Amikacin disulfate] | -0.01
NC(=O)N1c2ccccc2CC(=O)c2ccccc21 [Oxcarbazepine] | 0.16
CNC1CCCN(c2c(F)cc3c(=O)c(C(=O)O)cn(C4CC4)c3c2OC)C1 (stereo not given) [Balofloxacin] | 0.32
CC/C(=C(\c1ccccc1)c1ccc(OCCN(C)C)cc1)c1ccccc1 [Tamoxifen] | 1.39
O=C(CCCN1CCC(O)(c2ccc(Cl)cc2)CC1)c1ccc(F)cc1 [Haloperidol] | -0.95
O=C(O)c1cc(-c2ccc(F)cc2F)ccc1O [Diflunisal] | -2.05
COC(=O)C1=C(C)NC(C)=C(C(=O)OCC(C)C)C1c1ccccc1[N+](=O)[O-] (stereo not given) [Nisoldipine] | 0.04
CCOc1cc(N)c([N+](=O)[O-])cc1C(=O)NC1CCN(CC2CC=CCC2)CC1 (stereo not given) [Cinitapride Hydrogen Tartrate] | 0.74
CC(C)COc1ccc(CNC(=O)N(Cc2ccc(F)cc2)C2CCN(C)CC2)cc1 [Pimavanserin] | 1.4
